# Reference: PubChem BioAssay (EPA / NIEHS)
# The source made the active and inactive calls. The calls were made as follows: active = hit-call score of the fitted dose curve at least 0.9, where 1 is the maximum; inactive = score below 0.9.
# What was measured:
# [1] = ATG_CRE_CIS: Attagene CIS-FACTORIAL HepG2 Assay for human cAMP Responsive Element (CRE) binding protein 3 (AID 2282926); conditions: HepG2 CRE cis-reporter, Attagene multiplexed mRNA; actives raise or lower the signal
# Procedure, shortened: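 HepG2 cells transiently transfected with cis-element-driven multiple reporter transcription units; CRE reporter mRNA measured 24 h after dosing by RT-PCR, 6-FAM labelling, HpaI digestion and capillary electrophoresis. Bidirectional fit versus DMSO baseline.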
# [2] = ATG_DR4_LXR_CIS: Attagene CIS-FACTORIAL HepG2 Assay for human Liver X Receptor (LXR), DR4 submotif (AID 2282929); conditions: HepG2 Attagene DR4 cis-reporter, mRNA transcription; actives raise or lower the signal
# Procedure, shortened: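 Transiently transfected HepG2 liver cells; cis-regulated reporters; 24 h dosing. RT-PCR plus CE read-out of reporter mRNA. DMSO baseline, bidirectional curve fitting.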
# [3] = ATG_AP_1_CIS: Attagene CIS-FACTORIAL HepG2 Assay for human Activator Protein 1 (AP-1) (AID 2282931); conditions: HepG2 Attagene cis-factorial AP-1 reporter mRNA; actives raise or lower the signal
# Procedure, shortened: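 We transfected HepG2 cells transiently with a set of cis-regulated reporter transcription units, dosed them for 24 h, and quantified reporter mRNA via RT-PCR and capillary electrophoresis, scoring gain or loss of signal relative to DMSO.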
# [4] = ATG_AP_2_CIS: Attagene CIS-FACTORIAL HepG2 Assay for human Activator Protein 2 (AP-2) (AID 2282932); conditions: HepG2 AP-2 cis-reporter, Attagene transcription factor profiling; actives raise or lower the signal
# Procedure, shortened: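 Step one: transient transfection of HepG2 with reporter transcription units. Step two: 24 h chemical exposure. Step three: RNA extraction, RT-PCR, labelled fragment analysis by capillary electrophoresis; DMSO serves as baseline.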
# [5] = target: Transcription factor E2F1 (Homo sapiens) (UniProt Q01094); test: ATG_E2F_CIS: Attagene CIS-FACTORIAL HepG2 Assay for human E2F Transcription Factor 1 (AID 2282935); conditions: HepG2 Attagene cis-reporter, E2F reporter RNA transcripts; actives raise or lower the signal
# Procedure, shortened: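 Total RNA from 24 h-treated, reporter-transfected HepG2 cells undergoes DNase I treatment, oligo(dT) reverse transcription, PCR and 6-FAM primer extension before capillary electrophoresis.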
# [6] = ATG_M_61_CIS: Attagene CIS-FACTORIAL HepG2 Assay for M61 Transcription Factor (Internal Marker) (AID 2282937); conditions: HepG2 Attagene CIS-FACTORIAL M61 internal marker reporter; actives raise or lower the signal
# Procedure, shortened: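 Multiplexed reporter mRNA assay, HepG2 human hepatoma cells, 24 h treatment. Signal: FAM-labelled, HpaI-digested RT-PCR fragments by CE. Fit: bidirectional, baseline DMSO.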
# [7] = ATG_EGR_CIS: Attagene CIS-FACTORIAL HepG2 Assay for human Early Growth Response 1 (EGR1) (AID 2282938); conditions: HepG2 Attagene CIS-FACTORIAL EGR reporter mRNA; actives raise or lower the signal
# Procedure, shortened: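 Multiplexed cis-reporter system in human hepatoma HepG2 cells, transiently transfected. Cells are dosed for 24 h; reporter transcripts are amplified, fluorescently tagged and sized by capillary electrophoresis, with DMSO as negative control.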
# [8] = ATG_M_19_CIS: Attagene CIS-FACTORIAL HepG2 Assay for M19 Transcription Factor (Internal Marker) (AID 2282939); conditions: HepG2 Attagene CIS-FACTORIAL M19 internal marker reporter; actives raise or lower the signal
# Procedure, shortened: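 Transfect HepG2 with MRTU reporter library → dose chemical, 24 h → isolate total RNA, reverse-transcribe with oligo(dT) → PCR, 6-FAM label, HpaI cut (2 h, 37 C) → capillary electrophoresis. Bidirectional fit vs DMSO.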
# [9] = ATG_Ets_CIS: Attagene CIS-FACTORIAL HepG2 Assay for human Erythroblast Transformation Specific (ETS) (AID 2282941); conditions: HepG2 ETS cis-reporter transcription, actives raise or lower the signal
# Procedure, shortened: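 After transient cis-reporter transfection, HepG2 cells receive test chemical for 24 h. Reporter mRNA levels, measured by RT-PCR and capillary electrophoresis fluorescence, are analysed bidirectionally relative to the DMSO baseline.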
# [10] = target: Hepatocyte nuclear factor 3-beta (Homo sapiens) (UniProt Q9Y261); test: ATG_FoxA2_CIS: Attagene CIS-FACTORIAL HepG2 Assay for human Forkhead box A2 (FOXA2) (AID 2282942); conditions: HepG2 cis-reporter transcription factor activity, 24 h; actives raise or lower the signal
# Procedure, shortened: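 Multiplexed cis-element reporter assay in transiently transfected HepG2. Twenty-four hours post-dosing, RNA was reverse-transcribed, amplified, FAM-labelled, HpaI-digested and separated by CE. Activity gain or loss relative to DMSO.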
# [11] = ATG_GATA_CIS: Attagene CIS-FACTORIAL HepG2 Assay for human GATA Binding Protein (AID 2282944); conditions: HepG2 GATA cis-element reporter, Attagene multiplex mRNA; actives raise or lower the signal
# Procedure, shortened: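 Transient MRTU transfection, HepG2, 24 h compound exposure. Total RNA → oligo(dT) RT → PCR → 6-FAM primer extension → HpaI cut → CE. Bidirectional fit vs DMSO.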
# [12] = ATG_GLI_CIS: Attagene CIS-FACTORIAL HepG2 Assay for human Zinc Finger Protein GLI1 (AID 2282945); conditions: HepG2, Attagene cis-factorial reporter mRNA, GLI element; actives raise or lower the signal
# Procedure, shortened: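 Bidirectional curve fits relative to DMSO, using reporter mRNA levels from RT-PCR plus capillary electrophoresis. Cells were HepG2 transiently carrying cis-regulated reporter constructs, harvested 24 h after dosing.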
# [13] = ATG_ISRE_CIS: Attagene CIS-FACTORIAL HepG2 Assay for human Interferon Regulatory Factor 1 (IRF1) binding to an Interferon-Stimulated Response Element (ISRE) (AID 2282948); conditions: HepG2 ISRE cis-reporter (Attagene), mRNA transcription readout; actives raise or lower the signal
# Procedure, shortened: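 Quantitation relies on labelled RT-PCR fragments separated by capillary electrophoresis. Human HepG2 cells bearing cis-promoter reporter constructs were treated 24 h; DMSO served as baseline for bidirectional fitting.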
# [14] = ATG_M_32_CIS: Attagene CIS-FACTORIAL HepG2 Assay for M32 Transcription Factor (Internal Marker) (AID 2282949); conditions: HepG2 Attagene cis-factorial M32 reporter, mRNA; actives raise or lower the signal;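 also: background control marker of the multiplexed CIS panel rather than a real target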
# Procedure, shortened: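 Internal background marker read-out: RT-PCR/capillary electrophoresis fluorescence of reporter transcripts from transiently transfected HepG2 cells after 24 h chemical exposure. Activity fitted bidirectionally relative to DMSO negative control.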
# [15] = ATG_M_06_CIS: Attagene CIS-FACTORIAL HepG2 Assay for M06 Transcription Factor (Internal Marker) (AID 2282950); conditions: HepG2 Attagene CIS-FACTORIAL M06 internal marker reporter; actives raise or lower the signal
# Procedure, shortened: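 Read-out is fluorescence of labelled reporter cDNA fragments resolved by capillary electrophoresis after RT-PCR. Cells: HepG2 carrying transfected cis-promoter reporter units, treated 24 h. Gain or loss of signal fitted relative to DMSO.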
# [16] = ATG_MRE_CIS: Attagene CIS-FACTORIAL HepG2 Assay for human Metal Responsive Element (MRE) (AID 2282954); conditions: HepG2 MRE cis-reporter transcription, Attagene multiplex; actives raise or lower the signal
# Procedure, shortened: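 After a 24 h chemical exposure, transiently transfected HepG2 cells yield RNA whose reporter sequences are amplified, FAM-labelled and sized by capillary electrophoresis. Curves are fitted bidirectionally relative to DMSO.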
# [17] = target: Paired box protein Pax-6 (Homo sapiens) (UniProt P26367); test: ATG_Pax6_CIS: Attagene CIS-FACTORIAL HepG2 Assay for human Paired Box 6 (PAX6) (AID 2282956); conditions: HepG2 CIS-FACTORIAL PAX6 reporter transcription, RNA readout; actives raise or lower the signal
# Procedure, shortened: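 After twenty-four hours of chemical exposure, transfected HepG2 cells are harvested for RNA. Cis-promoter reporter transcripts are amplified, fluorescently labelled and sized by capillary electrophoresis, with gain and loss of signal scored against DMSO.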
# [18] = ATG_PXRE_CIS: Attagene CIS-FACTORIAL HepG2 Assay for human Pregnane X Receptor Element (PXRE) (AID 2282957); conditions: HepG2 Attagene CIS-FACTORIAL PXRE reporter, mRNA; actives raise or lower the signal
# Procedure, shortened: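 HepG2 cells transiently transfected with cis-element-driven multiplexed reporter units; after 24 h chemical exposure, reporter mRNA measured by RT-PCR, 6-FAM labelling, HpaI digestion and capillary electrophoresis. Bidirectional fitting relative to DMSO.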
# [19] = target: Transcription factor Sp1 (Homo sapiens) (UniProt P08047); test: ATG_Sp1_CIS: Attagene CIS-FACTORIAL HepG2 Assay for human Specificity Protein 1 (Sp1) (AID 2282961); conditions: HepG2 Sp1 cis-reporter transcription, actives raise or lower the signal
# Procedure, shortened: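 Chemicals are dosed onto HepG2 cells transfected with multiple cis-promoter reporter constructs, and after 24 h reporter RNA is reverse-transcribed, PCR-amplified and resolved by capillary electrophoresis for fluorescence quantitation; activity is scored up or down against DMSO.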
# [20] = target: Signal transducer and activator of transcription 3 (Homo sapiens) (UniProt P40763); test: ATG_STAT3_CIS: Attagene CIS-FACTORIAL HepG2 Assay for human Signal Transducer and Activator of Transcription 3 (STAT3) (AID 2282963); conditions: HepG2, Attagene cis-factorial STAT3 reporter transcription; actives raise or lower the signal
# Procedure, shortened: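 After a 24 h compound incubation, total RNA from MRTU-transfected HepG2 cells was converted to cDNA and reporter sequences PCR-amplified, labelled and profiled by capillary electrophoresis. Gain and loss of signal were referenced to DMSO.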
# Chain of Transcription factor E2F1 (Homo sapiens) (Q01094 whole entry, looked up): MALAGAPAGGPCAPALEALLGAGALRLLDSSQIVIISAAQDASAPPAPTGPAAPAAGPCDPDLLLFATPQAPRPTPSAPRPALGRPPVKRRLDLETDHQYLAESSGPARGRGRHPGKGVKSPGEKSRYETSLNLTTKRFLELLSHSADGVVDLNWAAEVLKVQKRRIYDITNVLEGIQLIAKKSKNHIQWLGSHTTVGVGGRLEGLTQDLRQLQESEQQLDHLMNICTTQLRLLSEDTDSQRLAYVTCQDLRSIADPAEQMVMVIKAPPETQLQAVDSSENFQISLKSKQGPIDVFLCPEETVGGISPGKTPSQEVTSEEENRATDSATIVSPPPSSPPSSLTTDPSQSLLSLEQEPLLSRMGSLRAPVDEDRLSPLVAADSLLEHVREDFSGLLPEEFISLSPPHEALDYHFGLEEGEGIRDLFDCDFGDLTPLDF
# Chain of Transcription factor Sp1 (Homo sapiens) (P08047 whole entry, looked up): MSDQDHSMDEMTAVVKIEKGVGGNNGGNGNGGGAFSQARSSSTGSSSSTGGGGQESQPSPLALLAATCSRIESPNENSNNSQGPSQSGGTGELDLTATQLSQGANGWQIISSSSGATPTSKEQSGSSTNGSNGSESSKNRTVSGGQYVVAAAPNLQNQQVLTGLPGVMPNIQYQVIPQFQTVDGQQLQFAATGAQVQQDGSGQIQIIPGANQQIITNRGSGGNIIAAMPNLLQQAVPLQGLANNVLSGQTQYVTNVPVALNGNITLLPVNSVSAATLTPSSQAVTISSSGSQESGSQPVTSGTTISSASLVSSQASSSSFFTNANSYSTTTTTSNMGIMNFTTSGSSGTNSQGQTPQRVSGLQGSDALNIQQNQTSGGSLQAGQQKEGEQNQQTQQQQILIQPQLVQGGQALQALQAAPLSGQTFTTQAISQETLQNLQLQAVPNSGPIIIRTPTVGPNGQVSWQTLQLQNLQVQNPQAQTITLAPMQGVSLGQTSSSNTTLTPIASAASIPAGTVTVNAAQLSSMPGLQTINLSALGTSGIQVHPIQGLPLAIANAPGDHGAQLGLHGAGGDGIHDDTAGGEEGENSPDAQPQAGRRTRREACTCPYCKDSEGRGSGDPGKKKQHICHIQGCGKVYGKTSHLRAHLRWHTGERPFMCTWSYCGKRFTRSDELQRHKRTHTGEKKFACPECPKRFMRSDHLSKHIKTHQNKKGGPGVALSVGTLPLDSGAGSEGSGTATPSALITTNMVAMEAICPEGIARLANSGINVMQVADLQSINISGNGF
# Chain of Hepatocyte nuclear factor 3-beta (Homo sapiens) (Q9Y261 whole entry, looked up): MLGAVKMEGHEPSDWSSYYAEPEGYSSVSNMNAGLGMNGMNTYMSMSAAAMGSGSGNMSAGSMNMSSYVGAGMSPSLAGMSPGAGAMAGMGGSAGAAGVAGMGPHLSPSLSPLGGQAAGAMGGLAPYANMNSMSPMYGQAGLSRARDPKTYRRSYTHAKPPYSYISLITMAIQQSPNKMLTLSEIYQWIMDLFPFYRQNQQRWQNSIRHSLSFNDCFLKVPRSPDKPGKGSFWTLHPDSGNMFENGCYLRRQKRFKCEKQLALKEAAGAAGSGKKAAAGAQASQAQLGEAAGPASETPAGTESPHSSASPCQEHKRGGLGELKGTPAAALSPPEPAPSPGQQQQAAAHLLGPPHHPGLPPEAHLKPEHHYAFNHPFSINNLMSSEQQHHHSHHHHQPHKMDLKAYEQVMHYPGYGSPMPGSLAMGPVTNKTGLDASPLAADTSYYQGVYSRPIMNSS
# Chain of Paired box protein Pax-6 (Homo sapiens) (P26367 whole entry, looked up): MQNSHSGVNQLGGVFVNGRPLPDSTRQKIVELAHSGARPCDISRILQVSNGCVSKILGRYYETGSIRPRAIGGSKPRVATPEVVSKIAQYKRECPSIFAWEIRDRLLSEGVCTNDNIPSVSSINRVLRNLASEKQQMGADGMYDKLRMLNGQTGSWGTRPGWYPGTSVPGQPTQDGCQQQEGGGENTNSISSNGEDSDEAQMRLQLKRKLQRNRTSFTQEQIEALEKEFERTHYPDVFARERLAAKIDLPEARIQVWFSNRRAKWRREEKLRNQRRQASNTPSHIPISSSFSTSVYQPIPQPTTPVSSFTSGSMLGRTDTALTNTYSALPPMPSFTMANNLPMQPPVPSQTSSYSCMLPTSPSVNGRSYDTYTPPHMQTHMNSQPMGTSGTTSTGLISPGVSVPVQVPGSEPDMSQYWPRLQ
# Chain of Signal transducer and activator of transcription 3 (Homo sapiens) (P40763 whole entry, looked up): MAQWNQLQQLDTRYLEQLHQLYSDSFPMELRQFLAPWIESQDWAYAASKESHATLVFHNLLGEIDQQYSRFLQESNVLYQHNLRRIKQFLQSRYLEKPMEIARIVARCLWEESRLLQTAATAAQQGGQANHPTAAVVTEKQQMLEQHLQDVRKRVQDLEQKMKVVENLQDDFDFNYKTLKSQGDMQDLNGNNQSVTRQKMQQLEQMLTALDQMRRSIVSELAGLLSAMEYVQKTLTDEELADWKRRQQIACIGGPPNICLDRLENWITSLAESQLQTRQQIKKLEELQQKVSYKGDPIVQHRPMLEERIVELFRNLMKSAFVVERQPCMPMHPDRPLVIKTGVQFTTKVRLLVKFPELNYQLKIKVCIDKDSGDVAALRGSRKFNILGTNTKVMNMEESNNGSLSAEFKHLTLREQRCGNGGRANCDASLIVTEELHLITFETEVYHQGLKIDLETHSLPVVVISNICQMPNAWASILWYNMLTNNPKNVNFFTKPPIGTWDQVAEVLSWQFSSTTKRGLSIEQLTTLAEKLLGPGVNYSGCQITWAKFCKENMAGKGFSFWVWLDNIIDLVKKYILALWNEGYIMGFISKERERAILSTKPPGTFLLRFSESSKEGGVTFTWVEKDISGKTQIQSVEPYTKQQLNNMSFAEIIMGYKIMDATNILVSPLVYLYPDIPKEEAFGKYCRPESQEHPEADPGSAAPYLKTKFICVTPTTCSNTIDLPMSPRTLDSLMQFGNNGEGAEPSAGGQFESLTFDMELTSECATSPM
smiles,measurement,setting,value
C=C(Cl)Cl,outcome,[1],inactive
same,outcome,[2],inactive
same,outcome,[3],inactive
same,outcome,[4],inactive
same,outcome,[5],inactive
same,outcome,[6],inactive
same,outcome,[7],inactive
same,outcome,[8],inactive
same,outcome,[9],inactive
same,outcome,[10],inactive
same,outcome,[11],inactive
same,outcome,[12],inactive
same,outcome,[13],inactive
same,outcome,[14],inactive
same,outcome,[15],inactive
same,outcome,[16],inactive
same,outcome,[17],inactive
same,AC50,[18],50.8 µM (active)
same,outcome,[19],inactive
same,outcome,[20],inactive
N#CCNCC#N,outcome,[1],inactive
same,outcome,[2],inactive
same,outcome,[3],inactive
same,outcome,[4],inactive
same,outcome,[5],inactive
same,outcome,[6],inactive
same,outcome,[7],inactive
same,outcome,[8],inactive
same,outcome,[9],inactive
same,outcome,[10],inactive
same,outcome,[11],inactive
same,outcome,[12],inactive
same,outcome,[13],inactive
same,outcome,[14],inactive
same,outcome,[15],inactive
same,outcome,[16],inactive
same,outcome,[17],inactive
same,outcome,[18],inactive
same,outcome,[19],inactive
same,outcome,[20],inactive
Nc1cc(Cl)cc(Cl)c1,outcome,[1],inactive
same,outcome,[2],inactive
same,outcome,[3],inactive
same,outcome,[4],inactive
same,outcome,[5],inactive
same,outcome,[6],inactive
same,outcome,[7],inactive
same,outcome,[8],inactive
same,outcome,[9],inactive
same,outcome,[10],inactive
same,outcome,[11],inactive
same,outcome,[12],inactive
same,outcome,[13],inactive
same,outcome,[14],inactive
same,outcome,[15],inactive
same,outcome,[16],inactive
same,outcome,[17],inactive
same,outcome,[18],inactive
same,outcome,[19],inactive
same,outcome,[20],inactive
CC(C)(Cl)Cl,outcome,[1],inactive
same,outcome,[2],inactive
same,outcome,[3],inactive
same,outcome,[4],inactive
same,outcome,[5],inactive
same,outcome,[6],inactive
same,outcome,[7],inactive
same,outcome,[8],inactive
same,outcome,[9],inactive
same,outcome,[10],inactive
same,outcome,[11],inactive
same,outcome,[12],inactive
same,outcome,[13],inactive
same,outcome,[14],inactive
same,outcome,[15],inactive
same,outcome,[16],inactive
same,outcome,[17],inactive
same,outcome,[18],inactive
same,outcome,[19],inactive
same,outcome,[20],inactive
COc1cc(OC)c(OC)cc1C=O,outcome,[1],inactive
same,outcome,[2],inactive
same,outcome,[3],inactive
same,outcome,[4],inactive
same,outcome,[5],inactive
same,outcome,[6],inactive
same,outcome,[7],inactive
same,outcome,[8],inactive
same,outcome,[9],inactive
same,outcome,[10],inactive
same,outcome,[11],inactive
same,outcome,[12],inactive
same,outcome,[13],inactive
same,outcome,[14],inactive
same,outcome,[15],inactive
same,outcome,[16],inactive
same,outcome,[17],inactive
same,AC50,[18],50.5 µM (active)
same,outcome,[19],inactive
same,outcome,[20],inactive
